From PubChem BioAssay AID2275 (Broad Institute, 2010)
The campaign covered roughly 30,000 compounds. About 190 (0.63%) were called active. Only a selection was taken, and actives are over-represented in it overall. A number with no mark means an inactive call. No stated cut-off is given here; in the data, active means viability loss activity score above about 50%; inconclusive means no clear call, values can overlap the other calls; inactive means below about 35%.

Assay: BJeLR cell viability loss, primary screen, luminescence, CellTiterGlo ATP (AID 2275);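 further: higher score means fewer live cells and less ATP luminescence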
Details: BJeLR fibroblasts viability, 48 h, hits give high values, concentration not given here; HRASV12, hTERT and SV40 LT/ST transformed unless noted
With `c1ccc2c(c1)[I+]c1ccccc1-2` the viability loss activity score was 73.2% (active).
`CNC(=O)N(C)c1nnc(C(C)(C)C)s1` showed a viability loss activity score of -2.35% [setting not given].
In the case of `CC(=O)Nc1nc(C)c(Oc2ccccc2)c(OC(=O)N(C)C)n1`, the viability loss activity score is reported as -1.11%.
For `C[C@H]1O[C@@H](O[C@H]2CC[C@]3(CO)C4CC[C@]5(C)[C@@H](C6=CC(=O)OC6)CC[C@]5(O)[C@@H]4CC[C@H]3C2)[C@H](O)[C@H](O)[C@@H]1O[C@@H]1O[C@H](CO)[C@@H](O)[C@H](O)[C@H]1O` (stereo not given in full), the viability loss activity score was 109% (active).
Work on `CN1CC=C(c2noc(CCC(=O)Nc3ccc(F)cc3F)n2)CC1` yielded a viability loss activity score of 2.02%.
With `CCCCCCCCCCCCCC(=O)O[C@@H]1[C@@H](C)[C@@]2(O)[C@@H](C=C(CO)C[C@]3(O)C(=O)C(C)=C[C@@H]23)[C@@H]2C(C)(C)[C@]12OC(C)=O` the viability loss activity score was 4.17%.
For `CC(C)c1ccc2c(c1O)CC[C@H]1C3=C(CC[C@]21C)C(=O)OC3`, the viability loss activity score was 4.52%.
`CN1C2C=C(N(C(=O)c3ccc(Cl)cc3)c3ccccc3)CC1CC2` (stereo not given) gave a viability loss activity score of 0.717%.
For `CC(C)(c1ccccc1)c1ccc(O)cc1`, the viability loss activity score was 0.81%.
With `Cc1ccc(CSc2nnc(OC(=O)N(C)C)n2-c2cccc(Cl)c2)cc1` the viability loss activity score was 5.26%.
With `CN[C@@H]1C[C@H]2O[C@@](C)([C@@H]1OC)n1c3ccccc3c3c4c(c5c6ccccc6n2c5c31)C(=O)NC4` the viability loss activity score was 127% (active).
In the case of `CC(C)[C@@]1(NC(=O)[C@@H]2CC3c4cccc5[nH]cc(c45)C[C@H]3N(C)C2)O[C@@]2(O)[C@@H]3CCCN3C(=O)[C@H](Cc3ccccc3)N2C1=O` (stereo not given in full), the viability loss activity score is reported as -5.08%.
In the case of `O=C(O)C1C2CCC(O2)C1C(=O)N1CCN(C/C=C/c2ccccc2)CC1` (stereo not given), the viability loss activity score is reported as 8.76%.
For `COC1=C[C@@H]2[C@@H]3Cc4ccc(OC)c(O)c4[C@]2(CCN3C)CC1=O`, the viability loss activity score was 1.23% [setting not given].
With `C[C@H]1CCC/C=C/C2C[C@H](O)C[C@H]2[C@H](O)/C=C\C(=O)O1` (stereo not given in full) the viability loss activity score was 74.4% (active).
With `Fc1cccc(NC2=NCCS2)c1` the viability loss activity score was 7.57%.
With `Fc1ccc(CNC2=NCCS2)cc1` the viability loss activity score was 2.3%.
In the case of `CCOC(=O)[C@@H]1[C@@H]2NC(=O)N[C@@]1(C)Oc1ccccc12`, the viability loss activity score is reported as -1.85% [setting not given].
In the case of `CC1N=C(c2ccccc2)c2ccccc2N(CCCOc2ccc(F)cc2)C1=O` (stereo not given), the viability loss activity score is reported as -3.72%.
Molecule `CCN(CC)C(=O)c1ccc(N(Cc2ccccc2Cl)S(C)(=O)=O)cc1` has a viability loss activity score of 5.52%.
